Screening results as filed in PubChem BioAssay.
The list is not random: actives were taken first. Their share in the collection is about 12%.
JMJD2A Tudor inh: blocks the human JMJD2A Tudor domain; O75164; AlphaScreen JMJD2A-Tudor / H3K4me3 peptide binding; Potency, µM (series often up to 114 µM), without a hit: at the highest dose activity change, negative = inhibition, actives largely listed as inhibitors; hit rate 4.4% among 390,000; AID 504339; note: potency is the fitted concentration of half-maximal effect; % is set by controls: 0 for no effect and ±100 for the full control effect; nearly all actives have a fitted effect of over 50% in size
Target sequence (O75164 whole entry, looked up, the tested form may be a part): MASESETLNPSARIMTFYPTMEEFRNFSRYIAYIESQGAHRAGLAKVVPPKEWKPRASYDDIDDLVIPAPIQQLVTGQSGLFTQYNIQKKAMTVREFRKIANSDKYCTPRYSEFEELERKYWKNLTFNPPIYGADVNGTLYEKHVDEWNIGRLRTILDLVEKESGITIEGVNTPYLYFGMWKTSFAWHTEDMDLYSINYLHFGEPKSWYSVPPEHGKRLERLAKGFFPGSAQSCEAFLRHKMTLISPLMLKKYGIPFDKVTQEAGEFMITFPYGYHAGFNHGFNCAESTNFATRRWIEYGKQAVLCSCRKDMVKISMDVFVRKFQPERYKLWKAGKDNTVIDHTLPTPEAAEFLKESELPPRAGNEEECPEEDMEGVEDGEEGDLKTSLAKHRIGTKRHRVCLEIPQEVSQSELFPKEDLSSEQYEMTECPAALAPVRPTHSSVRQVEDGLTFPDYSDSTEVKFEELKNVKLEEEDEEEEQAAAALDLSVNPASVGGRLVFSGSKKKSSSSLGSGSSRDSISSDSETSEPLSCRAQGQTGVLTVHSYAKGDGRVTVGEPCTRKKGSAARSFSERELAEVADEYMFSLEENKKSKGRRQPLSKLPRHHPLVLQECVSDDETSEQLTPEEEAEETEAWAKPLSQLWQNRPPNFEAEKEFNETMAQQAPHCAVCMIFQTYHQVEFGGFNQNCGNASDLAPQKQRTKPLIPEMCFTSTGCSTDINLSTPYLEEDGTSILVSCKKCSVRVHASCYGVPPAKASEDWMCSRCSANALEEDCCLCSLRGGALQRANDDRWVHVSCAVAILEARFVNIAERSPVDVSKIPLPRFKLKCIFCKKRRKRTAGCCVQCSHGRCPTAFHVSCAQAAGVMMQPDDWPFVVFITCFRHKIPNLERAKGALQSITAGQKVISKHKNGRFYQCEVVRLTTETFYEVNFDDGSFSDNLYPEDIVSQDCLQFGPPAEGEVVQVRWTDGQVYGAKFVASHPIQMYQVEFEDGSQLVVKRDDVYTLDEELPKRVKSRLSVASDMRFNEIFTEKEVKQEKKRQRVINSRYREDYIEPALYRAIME
PLK1 PBD block: PLK1 (human) polo-box domain binding inhibition; Potency, µM, for inactives: max response, negative = inhibition, usual class: inhibitors; AID 720504; hit rate 2.8% among 360,000; Plk1 PBD binding of FITC phosphopeptide, fluorescence polarization; note: potency is the fitted concentration of half-maximal effect; series mostly up to about 57 µM; % is set by controls: 0 for no effect and ±100 for the full control effect; nearly all actives have a fitted effect of over 65% in size
G9a inh: inhibitors of human histone lysine methyltransferase G9a. hit rate 8.8% among 350,000. Potency, µM (series often up to 102 µM), for the others: top-dose activity, negative = inhibition, most hits filed as inhibitors. Q96KQ7. AID 504332. G9a H3K9 monomethylation, AlphaScreen, 2 h; note: potency is the fitted concentration of half-maximal effect; % is set by controls: 0 for no effect and ±100 for the full control effect; nearly all actives have a fitted effect of over 75% in size
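AlphaScreen detection with an anti-monomethyl H3K9 antibody quantified product after a 2 h room-temperature reaction containing 500 nM biotinylated H3K9 peptide, 20 µM SAM and 20 nM enzyme, which had been preincubated 15 min with compound.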
PI5P4K alpha inh: inhibitors of human PI5P4K alpha; hit rate 1.2% among 330,000; max response, %; PI5P4Kalpha enzyme, ADP-Glo luminescence, 60 min; stronger effect = lower value; AID 652105; P48426; active = max response of -50% or lower; inconclusive = between -30% and -50%; inactive = -30% or higher; note: value at the top dose of about 77 µM; % is set by controls: 0 for no effect and ±100 for the full control effect
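Human PI5P4Kalpha with substrate in 0.038 M HEPES pH 7.4, 0.28 mM EGTA, 0.1% CHAPS, 5% DMSO; reaction started with 5 microM ATP (final), 60 min at room temperature. ADP formed read by ADP-Glo luminescence.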
BAZ2B inh: BAZ2B (human) inhibition | Potency, µM (doses to about 114 µM), without a hit: at the highest dose activity change, negative = inhibition, hits mostly inhibitors | AlphaScreen BAZ2B-H3K14Ac peptide displacement | Q9UIF8 | hit rate 4.4% among 360,000; note: potency is the fitted concentration of half-maximal effect; % is set by controls: 0 for no effect and ±100 for the full control effect; nearly all actives have a fitted effect of over 60% in size
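AlphaScreen luminescence quantifies BAZ2B engagement of H3K14Ac peptide; the protein and biotinylated peptide are both at 50 nM final, buffer PBS pH 7.4 with 0.01% Tween-20, all steps at room temperature.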
HP1b binding inh: HP1-beta chromodomain-methylated histone interaction inhibition | AlphaScreen HP1-beta / biotin-H3K9me3 peptide binding | Potency, µM (top dose mostly 114 µM), inactives show at the highest dose activity change, negative = inhibition, usual class: inhibitors | P83916 | hit rate 0.56% among 390,000; note: potency is the fitted concentration of half-maximal effect; nearly all actives have a fitted effect of over 70% in size
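Compound inhibition of the preformed complex between 50 nM HP1-beta and 50 nM biotinylated H3K9me3 peptide was read by AlphaScreen. Buffer was PBS pH 7.4 with 0.01% Tween-20. Incubations ran 30 min at room temperature, with 10 ug/mL donor/acceptor beads.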
Active calls of the source: *; ? = inconclusive; . = no result given; [ ] = remark or other dose. Unless noted, calls come from the whole dose curve; as a rule, active = well fitted curve in the direction sought with a large enough effect; inconclusive = small, poorly fitted or top-dose-only effect, or another doubt; inactive = no such curve, though single readings can be large; an effect the other way counts as inactive or inconclusive.

SMILES	JMJD2A Tudor inh	PLK1 PBD block	G9a inh	PI5P4K alpha inh	BAZ2B inh	HP1b binding inh
O=C(c1cccs1)N1CCN(CCc2ccccc2)CC1	-13%	-11%	-33%[59 µM]	.	9%	30%
COc1ccc(C(=O)COC(=O)C(C)N2C(=O)C3C4CCC(C4)C3C2=O)cc1 (stereo not drawn)	-12%	-8%	6%[12.7 µM]	0	38%	10%
CC12CCC(C(=O)NCc3ccccc3Cl)(CC1=O)C2(C)C (stereo not drawn)	8%	-2%	?	4	-3%	39%
COc1ccc(CN(C)Cc2c(O)ccc3cc(Br)ccc23)cc1OC	-22%	?	25µM*	6	?	2%
Cn1c2ccc(F)cc2c2nnc(SCCN3CCOCC3)nc21	0%	?	50µM*	-8	-1%	52%
COc1ccc(-n2c(Cc3cccn3C)nnc2SCC(=O)Nc2ccc(C)c(Cl)c2)cc1	?	0%	45µM*	1	?	-8%
CC1CCCN(CCCOc2ccc([N+](=O)[O-])cc2)C1 (stereo not drawn)	22µM*	5%	8.9µM*	-4	?	-25%
O=c1c(N=Nc2ccccc2)c[nH]n1-c1ccccc1	.	3%	.	-6	.	.
COC(=O)C1CN(C(=O)C(C)Oc2ccc(C)c(C)c2)c2ccccc2O1 (stereo not drawn)	-12%	-6%	52%	3	2%	45%
CC1CCN(C(c2ccc(N(C)C)cc2)c2nnnn2Cc2ccccc2)CC1 (stereo not drawn)	50µM*	-3%	16µM*	2	18µM*	?
Cn1c(=O)c2[nH]c(N=Nc3ccc(N)cc3N)nc2n(C)c1=O	-20%	2%	.	?	?	13%
[O-][n+]1c2c(c3c4non(O)c4ccc31)CCCC2	?	-21%	?	.	40µM*	-16%
Cc1ccccc1NC(=O)C1c2cccc[n+]2CC(=O)N1Cc1ccc2c(c1)OCO2 (stereo not drawn)	?	-29%	11µM*	-16	-21%	15%
CCN(CC)P1(=O)OC(c2cc(OC)c(OC)c(OC)c2)=Nc2c1c(C)nn2-c1ccccc1 (stereo not drawn)	-20%	-19%	50µM*	.	?	10%
CCOc1ccccc1NC(=O)C1CCCN(S(=O)(=O)c2ccc(-n3cnnn3)cc2)C1 (stereo not drawn)	-9%	-8%	-8%	12	-2%	10%
COCCSc1nnc(NC(=O)CSCc2ccccc2)s1	-10%	-27%	14µM*	.	1%	38%
COc1ccc(N2CCN(C(=O)c3ccc(CNS(=O)(=O)c4cccc(OC)c4)cc3)CC2)cc1	?	0%	?	0	?	-18%
Clc1ccc(-n2nnc(-c3nccs3)n2)cc1Cl	16µM*	27µM*	3.2µM*	-25	-14%	-2%
CCCN1C(=O)/C(=C\c2ccncc2)SC1=Nc1ccccc1	?	2%	?	3	?	-27%
CC1=C/C(=N\Nc2ccccc2[N+](=O)[O-])CC(C)(C)C1	7.9µM*	-6%	3.5µM*	19	2.8µM*	7.1µM*
COc1cccc(/C=C/C(=O)OCC(=O)NCCC2=CCCCC2)c1	8.9µM*	8.4µM*	-2%	-65*	-29%	21%
O=C1CCC2=C1C(c1ccccc1Cl)N=C(Nc1nc3ccccc3o1)N2 (stereo not drawn)	-23%	.	.	.	.	.
O=C(CNC(=O)c1nc[nH]c1C(=O)NCC(=O)OCc1ccccc1)OCc1ccccc1	?	-14%	.	5	?	30%
COc1cc2cc(CNc3ccccc3)c(=O)n(CC(=O)Nc3cccc(Cl)c3C)c2cc1OC	1%	.	?	.	-13%	15%
COc1ccccc1-c1nnc(SCc2ccccn2)n1C	-1%	-8%	20%[12.7 µM]	.	5%	5%
SMILES	JMJD2A Tudor inh	PLK1 PBD block	G9a inh	PI5P4K alpha inh	BAZ2B inh	HP1b binding inh
Nc1ncc(Br)cc1S(=O)(=O)NCCC(=O)NC1CCCCC1	?	27µM*	-21%	-16	-22%	10%
CCn1c(=O)c2cc(C(=O)N3CCN(c4cccc(OC)c4)CC3)sc2c2ccccc21	-33%	.	-38%[59 µM]	.	-31%	3%
NC(=O)C1CCN(C2=C(NS(=O)(=O)c3ccc(Br)cc3)C(=O)c3ccccc3C2=O)CC1	79µM*	-12%	.	-10	40µM*	?
CCOc1ccc(CC(=O)C2C(=O)CC(C)(C)CC2=O)cc1OCC	18µM*	-4%	10µM*	0	?	55%
C#CCOCCOCCOCCNc1nc(N2CCN(C(=O)[C@H](C)n3cc(CCC(=O)O)nn3)CC2)nc(N2CCN(C(=O)[C@H](Cc3ccc(O)cc3)n3cc(CCO)nn3)CC2)n1	-34%	5%	.	-11	.	26%
CCCc1nc2sc3c(=O)[nH]cnc3c2c2c1CCCC2	.	.	.	.	-2%	.
C[C@H](CO)N1C[C@H](C)[C@@H](CN(C)S(=O)(=O)c2ccc(F)cc2)Oc2ccc(NC(=O)NC3CCCCC3)cc2C1=O	-8%	-6%	.	-1	.	45%
O=C(C1CC1)N1CCc2cc(Br)cc(S(=O)(=O)NCCCN3CCCC3)c21	?	-10%	50µM*	.	7%	4%
COc1ccccc1N1CCN(/N=C/c2ccc(C(=O)O)cc2)CC1	-17%	-12%	-8%	-2	1%	32%
CCOc1ccc(N(CC)S(=O)(=O)N2CCCC(C(=O)Nc3cc(Cl)ccc3OC)C2)cc1 (stereo not drawn)	-7%	.	0%[59 µM]	.	-12%	42%
CC(=O)Nc1ccc(N2CCOCC2)c([N+](=O)[O-])c1	-1%	-1%	-7%	1	-21%	16%
O=S(=O)(c1ccc2c(c1)OCCO2)N1CCN(S(=O)(=O)c2ccccc2Cl)CC1	-10%	.	.	.	.	.
C/C(=C/c1ccccc1)C(=O)N1CCC(C)CC1	0%	2%	24%	0	-3%	40%
CCCCC(=O)NC(=S)Nc1nnn(CCC)n1	3.5µM*	-5%	10µM*	-2	71µM*	-2%
CCOC(=O)c1c(C)sc(-c2c(-c3cc(C)ccc3C)[nH]c3c2c(=O)[nH]c(=O)n3C)c1O	-27%	.	?	.	50µM*	10%
CCc1ccc(S(=O)(=O)c2c(C(=O)c3ccc(C)c(C)c3)cnc3ccccc23)cc1	-20%	.	?	.	-25%	13%
CSc1ccccc1C(=O)Nc1cc2c(cc1C(=O)O)OCCCO2	22µM*	30µM*	2.8µM*	-1	-27%	1%
CC(=O)NCCN=C(C)c1sc2ccccc2c1O	-23%	-12%	18µM*	-3	-6%	-5%
CCC1CCC2(CC1)NNC(=S)NN2	50µM*	-20%	2µM*	-8	?	-66%
Cc1sc2nc3n(c(=O)c2c1C)CCCCC3	-4%	-2%	-1%[59 µM]	-4	-2%	9%
COc1cc2c(cc1/C=C1/NC(=O)N(CC(=O)Nc3ccccc3)C1=O)OCO2	-8%	-11%	-35%	-15	-18%	4%
S=C(NCCCc1cnc[nH]1)NCCCN(Cc1ccccc1)c1ccc(Br)cn1	56µM*	.	.	.	.	.
CCOC(=O)c1c(C)[nH]c(C)c1C(=O)COC(=O)/C=C/c1ccccc1[N+](=O)[O-]	89µM*	-5%	.	6	.	?
COc1ccc(CN2CCN(c3ncccn3)CC2)c(C)c1C	18µM*	-12%	4.5µM*	3	56µM*	?
O=C(CC(Nc1ccccc1Cl)C(=O)O)c1ccccc1 (stereo not drawn)	-14%	-25%	?	1	-34%	27%
